Assay outcomes deposited in PubChem BioAssay by National Center for Advancing Translational Sciences (NCATS).
KinaseGlo FLuc – blocks Kinase-Glo luciferase, a counter-screen artifact | Q27757 | Kinase-Glo luciferase, ATP luminescence, 8 min | Potency, µM (titrated, usually from 38.3 µM), without a hit: at the highest dose activity change, negative = inhibition, most hits filed as inhibitors | actives 0.28% (n = 200,000) | AID 1379; active = well fitted inhibition curve with a large enough effect; inconclusive = small, poorly fitted or top-dose-only effect; note: potency is the fitted concentration of half-maximal effect; nearly all actives have a fitted effect of over 60% in size
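Light output from Kinase-Glo luciferase with luciferin and 10 uM ATP in 50 mM imidazole pH 7.2, KCl, MgCl2, Tween 20, BSA; compound pin-delivered, 8-min ambient incubation, then luminescence read.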
PNC inhibitor – inhibitors of perinucleolar compartment assembly. PC3M PTB-GFP, PNC prevalence imaging, 16 h; stronger effect = lower value. activity change (PNC), negative = inhibition, % at 10 µM. actives 3.1% (n = 140,000). AID 2417;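 active = readout at or below -70, meaning at least 70% loss of cells showing the perinucleolar compartment, a nuclear body marking cancer cells; inconclusive = readout between -30 and a set limit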;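 note: plate controls were DMSO wells for no effect and camptothecin positive control wells for full effect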
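Compounds are pinned in duplicate onto adhered PC3M cells stably expressing GFP-tagged PTB and incubated 16 h at 37 C. Cells are then fixed, nuclei stained with Hoechst, and PNC-positive cells counted.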
HPGD block – HPGD (human) dehydrogenase inhibition. P15428. purified HPGD, NADH fluorescence kinetic, PGE2 substrate. Potency, µM, inactives show at the top dose activity change, negative = inhibition, most hits filed as inhibitors. actives 4.3% (n = 150,000). AID 894; note: potency is the fitted concentration of half-maximal effect
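20 nM HPGD preincubated 15 min at room temperature with compound in 50 mM Tris-HCl pH 8, 0.01% Tween 20. Started with 1 mM NAD+ and 30 uM prostaglandin E2; NADH fluorescence (360/450 nm) read 5 times over 30-s intervals, last minus first.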
Lamin A splicing – changes lamin A minigene splicing in HeLa cells; actives 0.01% (n = 200,000); Potency, µM (top dose mostly 46.1 µM), inactives show at the highest dose ratio change, negative = inhibition, actives largely listed as inhibitors; HeLa LMNA splicing GFP/RFP minigene ratio, 48 h; active = well fitted inhibition curve with a large enough effect in the signal ratio, with a control signal flat, not every such curve was filed as active; inconclusive = small, poorly fitted or top-dose-only effect, or effect the other way, or a change in a side signal; the % refers to the signal ratio; note: potency is the fitted concentration of half-maximal effect
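S3 HeLa cells stably expressing lamin A-EGFP splicing minigene plus DsRed2, 600 cells/well, 48 h compound exposure at 37C. Laser-scanning cytometry; analysed as GFP (500-530 nm)/RFP (575-640 nm) total intensity ratio; 0.5% DMSO vehicle.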
ALDH1A1 inh – ALDH1A1 (human) enzyme inhibition. actives 7.3% (n = 220,000). P00352. Potency, µM (doses to about 75.3 µM), inactives show at the highest dose activity, negative = inhibition, hits mostly inhibitors. Purified ALDH1A1, NADH fluorescence, propionaldehyde substrate;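 note: potency is the fitted concentration of half-maximal effect; plate controls were no enzyme wells and a reference inhibitor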
Target sequence (P00352 whole entry, looked up): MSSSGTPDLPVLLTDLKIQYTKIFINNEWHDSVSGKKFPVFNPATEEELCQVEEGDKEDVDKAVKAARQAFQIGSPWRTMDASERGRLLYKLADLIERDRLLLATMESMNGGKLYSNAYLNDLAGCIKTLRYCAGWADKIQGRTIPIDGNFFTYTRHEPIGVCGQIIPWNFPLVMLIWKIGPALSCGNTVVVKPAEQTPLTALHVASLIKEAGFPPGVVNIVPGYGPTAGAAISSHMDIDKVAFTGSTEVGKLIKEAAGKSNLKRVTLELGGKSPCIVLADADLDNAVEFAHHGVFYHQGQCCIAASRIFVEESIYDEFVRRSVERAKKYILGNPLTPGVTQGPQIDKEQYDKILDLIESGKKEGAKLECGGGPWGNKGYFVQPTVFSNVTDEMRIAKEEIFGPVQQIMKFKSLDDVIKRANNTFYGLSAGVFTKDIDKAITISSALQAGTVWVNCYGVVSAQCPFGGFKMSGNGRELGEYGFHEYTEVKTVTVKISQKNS
IMPase inh – membrane-permeable compound that blocks inositol monophosphatase; P97697; inhibition (IP1 accumulation), % at 46.1 µM; CHO-M1 cells, IP1 accumulation, HTRF TR-FRET ratio; 120,000 tested, under 10 active; AID 901; active = well fitted curve in the direction sought with a large enough effect in the signal ratio, not every such curve was filed as active; inconclusive = small, poorly fitted or top-dose-only effect, or a change in a side signal; inactive = no such curve, though single readings can be large or run the other way; the % refers to the signal ratio;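 note: cells stimulated with carbachol in lithium chloride buffer; plate controls were DMSO basal wells for no effect and reference inhibitor wells for full effect; higher means more IMPase inhibition seen as more IP1 and lower FRET ratio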
Target sequence (P97697 whole entry, looked up): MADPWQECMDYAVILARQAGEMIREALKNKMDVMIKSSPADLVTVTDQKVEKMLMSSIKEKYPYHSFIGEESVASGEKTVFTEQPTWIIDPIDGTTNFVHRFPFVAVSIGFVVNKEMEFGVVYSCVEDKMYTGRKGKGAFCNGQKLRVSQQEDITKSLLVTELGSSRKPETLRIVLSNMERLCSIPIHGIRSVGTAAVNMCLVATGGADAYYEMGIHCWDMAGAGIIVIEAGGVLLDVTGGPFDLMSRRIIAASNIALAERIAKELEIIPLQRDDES
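CHO-M1 cells (CHO stably expressing M1 receptor), compound up to 46 uM final, stimulated with carbachol (50 uM as added) in buffer with 50mM LiCl, pH 7.4, 30 min at 37C. Cytosolic IP1 read by TR-FRET; AC50 from Hill fits.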
Active calls of the source: *; [ ] = remark or other dose. The list is not random: actives were taken first. Their share in the collection is about 10%. Unless noted, calls come from the whole dose curve; as a rule, active = well fitted inhibition curve with a large enough effect (not every such curve was filed as active); inconclusive = small, poorly fitted or top-dose-only effect, or another doubt; inactive = no such curve, though single readings can be large or run the other way. Unless noted, % is set by controls: 0 for no effect and ±100 for the full control effect.

Results for O=C(/C=C/Nc1ccc(F)cc1)c1ccc(Br)cc1 ?
KinaseGlo FLuc: -9.8%; Lamin A splicing: -6.2%[46 µM]; ALDH1A1 inh: -0.1%

What do the screens show for `O=C(C(Cc1ccccc1)n1cccc1)N1CCCCC1` (stereo not given)?
KinaseGlo FLuc: -6.0%; PNC inhibitor: inconclusive; HPGD block: 12.6µM*; Lamin A splicing: -2.7%; ALDH1A1 inh: 3.3%; IMPase inh: 1.6

How did O=C(NCc1ccc(Cl)cc1)C1(c2cccs2)CCOCC1 do in these assays?
Lamin A splicing: -3.9%[46 µM]

How did ICCc1ccccc1 do in these assays?
HPGD block: 10µM*; ALDH1A1 inh: 3.55µM*

What do the screens show for `CC(=O)N1N=C(c2cccs2)CC1c1ccco1` (stereo not given)?
KinaseGlo FLuc: -0.9%; Lamin A splicing: 9.6%[46 µM]; ALDH1A1 inh: -2.3%

How did Nc1ccn([C@H]2O[C@@H](COP(=O)(O)O)[C@@H](O)[C@H]2O)c(=O)n1 do in these assays?
KinaseGlo FLuc: -6.1%[7.66 µM]; HPGD block: -1.4%; ALDH1A1 inh: 8.1%[13.5 µM]

What do the screens show for `Cc1nn(-c2nc3ccccc3s2)c(C)c1Oc1ccccc1O`?
KinaseGlo FLuc: -0.7%; PNC inhibitor: -100.0*; HPGD block: inconclusive; Lamin A splicing: inconclusive; ALDH1A1 inh: 4.8%; IMPase inh: 14.0

What do the screens show for `CCCN1Cc2cccc(C(=O)NC(CC(=O)OCC)c3ccc(OC(C)C)cc3)c2C1=O` (stereo not given)?
KinaseGlo FLuc: 4.1%; ALDH1A1 inh: inconclusive

Results for COCCCNC(=S)NNC(=S)Nc1ccccc1 ?
ALDH1A1 inh: 17.8µM*

How did O=C(Nc1ccc(Br)c(Cl)c1)c1ccco1 do in these assays?
KinaseGlo FLuc: -7.7%; PNC inhibitor: inconclusive; HPGD block: 22.4µM*; Lamin A splicing: -3.2%; ALDH1A1 inh: -12.7%; IMPase inh: 0.7

How did Cc1ccc(C(=O)NCc2nnc(SCC(=O)Nc3sc4c(c3C#N)CCCC4)n2C)cc1 do in these assays?
KinaseGlo FLuc: 3.3%; PNC inhibitor: -6.4; HPGD block: -32.8%; Lamin A splicing: 9.0%; ALDH1A1 inh: 14.1µM*; IMPase inh: 8.1

What do the screens show for `O=C(/C=C/Nc1ccc(Br)cc1F)c1ccccc1`?
KinaseGlo FLuc: 10µM*; PNC inhibitor: -18.4; HPGD block: -7.4%; Lamin A splicing: inconclusive; ALDH1A1 inh: inconclusive

What do the screens show for `O=C(Cn1nnc(-c2ccccc2F)n1)Nc1ccc(C(=O)N2CCOCC2)cc1`?
KinaseGlo FLuc: 2.5%; PNC inhibitor: -11.0; HPGD block: 39.8µM*; Lamin A splicing: 4.3%; ALDH1A1 inh: -1.0%; IMPase inh: -1.7[1.84 µM]

How did Cc1nnc(NC(=O)C2c3ccccc3Oc3ccccc32)s1 do in these assays?
KinaseGlo FLuc: 2.4%; PNC inhibitor: 204.6; HPGD block: 22.4µM*; Lamin A splicing: inconclusive; ALDH1A1 inh: -14.2%; IMPase inh: 6.6

How did O=C(O)c1ccc(C(=O)c2ccc3c(c2)C(=O)N(Cc2ccco2)C3=O)cc1 do in these assays?
KinaseGlo FLuc: -1.7%; PNC inhibitor: inconclusive; HPGD block: 8.91µM*; Lamin A splicing: 12.2%; ALDH1A1 inh: 11.2µM*; IMPase inh: -0.6

How did c1cncc(-c2nnc(-c3cccnc3)nn2)c1 do in these assays?
KinaseGlo FLuc: -10.1%; PNC inhibitor: inconclusive; HPGD block: 8.91µM*; Lamin A splicing: inconclusive; ALDH1A1 inh: 11.2µM*; IMPase inh: 13.8

What do the screens show for `CCCCC/C=C\C/C=C\C/C=C\CCCCC(=O)NCCCC(=O)O`?
KinaseGlo FLuc: -1.9%; HPGD block: 0.0%; ALDH1A1 inh: -1.3%

How did CCSc1ccccc1C(=O)N1CCN(Cc2ccc3c(c2)OCO3)CC1 do in these assays?
KinaseGlo FLuc: 0.4%; PNC inhibitor: 43.0; HPGD block: -13.4%; Lamin A splicing: -9.7%; ALDH1A1 inh: -7.8%; IMPase inh: 2.3

How did Cc1ccc(N(C)C(=O)CN2C(=O)CCc3cc(S(=O)(=O)N4CCOCC4)ccc32)cc1 do in these assays?
Lamin A splicing: 0.4%[46 µM]

What do the screens show for `COc1ccc(N2C(=O)CC(NCCNc3ccc([N+](=O)[O-])cn3)C2=O)cc1` (stereo not given)?
KinaseGlo FLuc: -0.1%; PNC inhibitor: -100.4*; HPGD block: -15.6%; Lamin A splicing: inconclusive; ALDH1A1 inh: 1.78µM*

How did COC(=O)NC(c1ccccc1)[C@@]1(C(=O)OC)CCCC1=O (stereo not given in full) do in these assays?
ALDH1A1 inh: 12.2%[13.5 µM]

What do the screens show for `Cc1cc2nnc(SCc3ccc(F)cc3)n2c2ccccc12`?
IMPase inh: -1.4

What do the screens show for `S=C(c1ccc(-c2ccccc2Cl)o1)N1CCCCC1`?
KinaseGlo FLuc: -1.6%; PNC inhibitor: 40.9; HPGD block: 28.2µM*; Lamin A splicing: inconclusive; ALDH1A1 inh: inconclusive

What do the screens show for `Cc1ccc(Cn2c(SCC(C)C)nc3c2c(=O)n(C)c(=O)n3C)cc1`?
KinaseGlo FLuc: -5.3%; PNC inhibitor: inconclusive; HPGD block: -25.4%; Lamin A splicing: 9.1%; ALDH1A1 inh: 2µM*; IMPase inh: -6.5

What do the screens show for `COc1ccc(-c2cc(-c3n[nH]c(=S)n3-c3ccccc3OC)[nH]n2)cc1`?
KinaseGlo FLuc: 0.6%; PNC inhibitor: 47.5; HPGD block: 11.2µM*; Lamin A splicing: 1.7%; ALDH1A1 inh: inconclusive

What do the screens show for `O=C(/C=C/c1ccc([N+](=O)[O-])cc1)Nc1cccnc1`?
KinaseGlo FLuc: inconclusive; PNC inhibitor: 22.3; HPGD block: -24.2%; Lamin A splicing: 10.3%; ALDH1A1 inh: 8.91µM*; IMPase inh: -3.2

How did O=C(O)c1cccc(COc2ccccc2Cl)c1 do in these assays?
KinaseGlo FLuc: inconclusive; PNC inhibitor: -17.2; HPGD block: inconclusive; Lamin A splicing: 9.2%; ALDH1A1 inh: 0.6%; IMPase inh: -10.8

How did COc1ccccc1CNC(=O)c1c(-c2ccccc2)nn(-c2ccccc2)c1C do in these assays?
KinaseGlo FLuc: -1.6%; PNC inhibitor: 19.7; HPGD block: -14.8%; Lamin A splicing: -20.5%; ALDH1A1 inh: 3.98µM*; IMPase inh: 6.9

Results for O=C(O)c1sccc1S(=O)(=O)Nc1ccc(Cl)cc1 ?
KinaseGlo FLuc: 0.4%; HPGD block: -10.3%; ALDH1A1 inh: -0.1%

How did CCOc1ccccc1NC(=O)CSc1ncc(S(=O)(=O)c2ccc(C)c(C)c2)c(N)n1 do in these assays?
Lamin A splicing: -14.0%[46 µM]
